Screens as filed in PubChem.
CYP2C9 inhib – blockers of cytochrome P450 2C9 activity – biochemical, luminescence, ADME assay, primary screen; AID 777, 2007; inhibition, % at 5 µM; P11712; hit rate 20% among 96,000; CYP2C9 Supersomes, luciferin-H conversion;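 active means blocking of liver enzyme CYP2C9 beyond about 50% at 5 µM, limit read from the data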
CYP2C19 activ – human CYP2C19 activators, primary screen, biochemical, luminescence | recombinant CYP2C19, luciferin-H EGE luminescence; hits give high values; 0 = fully inhibited enzyme, 1 = untreated enzyme | activation factor at 5 µM | 96,000 tested, under 10 active | AID 1025, 2008;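 active means activation factor of at least 2 at 5 µM in the primary screen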;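 further: 0 = wells with 2.5 mM tranylcypromine and 1 = vehicle-only wells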
Target sequence (P33261 whole entry, looked up): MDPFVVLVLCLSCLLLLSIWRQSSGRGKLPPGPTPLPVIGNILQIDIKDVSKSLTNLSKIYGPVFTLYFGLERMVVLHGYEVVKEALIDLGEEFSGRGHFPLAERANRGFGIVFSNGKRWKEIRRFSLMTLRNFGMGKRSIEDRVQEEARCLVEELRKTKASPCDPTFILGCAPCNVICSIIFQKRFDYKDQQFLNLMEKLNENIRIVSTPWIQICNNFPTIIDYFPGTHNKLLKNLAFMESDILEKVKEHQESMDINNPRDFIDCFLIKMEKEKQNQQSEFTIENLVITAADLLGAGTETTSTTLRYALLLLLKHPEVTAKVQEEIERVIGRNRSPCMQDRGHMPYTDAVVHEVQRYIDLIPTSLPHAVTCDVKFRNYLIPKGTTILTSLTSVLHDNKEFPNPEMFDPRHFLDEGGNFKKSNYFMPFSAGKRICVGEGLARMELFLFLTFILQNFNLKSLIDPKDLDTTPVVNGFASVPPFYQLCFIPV
MRP reversal – reversal of MRP1-mediated doxorubicin resistance, primary screen, H69AR cells, doxorubicin co-treatment. differential viability (reversal), % at 10 µM. H69AR cells + 2 uM doxorubicin, CellTiter-Glo, 72 h. hit rate 0.04% among 85,000;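 active means viability drop by adding the cancer drug above about 55%, with treated viability meeting a 40% cutoff, limit read from the data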;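 further: viability without doxorubicin minus viability with 2 µM doxorubicin for each compound; larger differential means the compound sensitizes cells more to doxorubicin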
CYP2C9 activ – human CYP2C9 activators, primary screen, biochemical, luminescence; hit rate 1.4% among 96,000; AID 1024, 2008; Cytochrome P450 2C9 (Homo sapiens), P11712; recombinant CYP2C9, luciferin-H conversion; hits give high values; factor 1 = untreated enzyme, 0 = blocked; activation factor at 5 µM;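 active means activation factor of 2 or more for CYP2C9 at a 5 µM dose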;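 further: 0 = sulfaphenazole-blocked wells and 1 = vehicle-only wells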
CYP2C19 inhib – blockers of cytochrome P450 2C19 activity – biochemical, luminescence, ADME assay, primary screen; AID 778, 2007; CYP2C19 Supersomes, luciferin-H EGE luminescence, 30 min; P33261; inhibition, % at 5 µM; hit rate 21% among 96,000;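 active means CYP2C19 inhibition above a set limit at 5 µM in the primary screen, cut at about 50% in these data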;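 further: plate controls were negative control wells for no effect and 2.5 mM tranylcypromine positive control for full effect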
MRP-1 activ – H69AR viability gain despite doxorubicin, primary screen, MRP-1 activator project, H69AR cells, CellTiter-Glo; viability rescue; viability increase, % at 10 µM; hit rate 0.61% among 140,000;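 active means viability gain under doxorubicin at or above a set limit, the compound median plus 3 SD, cut at about 4.7% in these data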;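 further: MRP-1 overexpressing cells given doxorubicin 25 µM after compound pretreatment; 18-22 h compound pretreatment then 72 h with doxorubicin before readout; 0% = doxorubicin-only wells and 100% = vehicle-treated cells without doxorubicin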
An asterisk follows results filed as active; . = no result shown. Most compounds without a hit are left out; they make up all but 21% or so of the library.

SMILES | CYP2C9 inhib | CYP2C19 activ | MRP reversal | CYP2C9 activ | CYP2C19 inhib | MRP-1 activ
Cc1cc(N2CCC(C)CC2)n2ncc(-c3ccccc3)c2n1 | 70* | 0.6 | -39 | 0.3 | 37 | -1
CC(OC(=O)c1cc(=O)[nH]c2ccccc12)c1ccccc1 (stereo not drawn) | 54* | 0.6 | 10 | 0.5 | 38 | -1
O=C(COc1ccc(Br)cc1Cl)NC1CCCCC1 | . | . | . | . | . | 2
Cc1cc(Cl)ccc1OCCCC(=O)NO | 34 | 0.7 | -10 | 0.7 | 32 | -3
Nc1cc(Cl)ccc1Oc1ccc2ccccc2c1 | 27 | 0.3 | . | 0.7 | 71* | 0
CCn1c(Cc2ccccc2)nnc1SCC(=O)Nc1nc(C)c(C)s1 | -13 | 0.8 | 10 | 1.1 | 24 | -4
Cc1ccc(CNC(=O)C(Cc2ccccc2)NS(=O)(=O)c2ccc(Br)s2)cc1 (stereo not drawn) | . | . | . | . | . | -1
Cc1cc(Oc2ccccc2)nc(SCC(=O)Nc2ccc(Cl)c(Cl)c2)n1 | 65* | 0.4 | -9 | 0.4 | 56* | 1
CCOC(=O)C1CCCN(C(=O)c2ccc(CNc3c(N4CCC(C)CC4)c(=O)c3=O)cc2)C1 (stereo not drawn) | 55* | 0.6 | -31 | 0.4 | 36 | -2
C/C(=N\NC(=O)c1c(Cl)cnn1C)c1ccc(NC(=O)c2ccncc2)cc1 | . | . | . | . | . | -1
Cc1ccc(N=C(NO)c2nonc2N)cc1 | 9 | 0.6 | -4 | 0.9 | 42 | 1
O=C(Nc1ccc(Cc2ccncc2)cc1)C1CC1 | 89* | 0.2 | 1 | 0.1 | 84* | 0
O=C(Oc1ccc(Br)cc1C(=S)N1CCCC1)c1ccccc1Cl | 35 | 0.4 | . | 0.6 | 57* | -1
O=C1CCCC(O)=C1N=Nc1ccc2c(c1)OCO2 | . | . | . | . | . | 7.7*
CN(Cc1nc(-c2cccnc2)no1)S(=O)(=O)c1ccc2ccccc2c1 | 27 | 0.1 | 4 | 0.7 | 86* | -4
Cc1ccc(-c2cc(C(=O)Nc3cnn(C(C)C)c3)no2)cc1 | 21 | 1 | -4 | 0.8 | -4 | 1
CCOC(=O)c1sc(NC(=O)CSc2nc(-c3ccco3)cc(C(F)(F)F)n2)c(C(=O)OC(C)C)c1C | . | . | -1 | . | . | .
CCOC(=O)c1cc(C)nn1-c1nc(Cl)cc(OC)n1 | . | . | . | . | . | -1
CCC(C)NC(=O)Cn1c(=O)n(CCCCC(=O)NCc2ccco2)c(=O)c2ccccc21 (stereo not drawn) | 27 | 0.8 | 1 | 0.7 | 21 | -3
Cc1cc(N2C(=O)NC(=O)CC2C)c(C)cc1C(C)C (stereo not drawn) | . | . | . | . | . | 2
CN(CC(=O)Nc1ccc(Cl)cc1)CC(=O)Nc1ccc(F)c(F)c1F | . | . | . | . | . | -2
CCN(CC)c1nc2ccccc2nc1C(C#N)C(=O)NCCCOC (stereo not drawn) | 79* | 0.4 | 1 | 0.2 | 56* | -3
COc1cccc(NC(=O)c2ccc(-n3cccn3)nc2)c1 | 22 | 0.8 | . | 0.8 | 18 | -3
COC(=O)c1ccc(C2C(C#N)=C(C)NC3=C2C(=O)CC(C)(C)C3)cc1 (stereo not drawn) | 36 | 0.8 | 7 | 0.6 | 24 | -2
COc1ccc(S(=O)(=O)N(CCc2ccccc2)CC(=O)NCCCO)cc1 | -17 | 0.5 | 18 | 1.2 | 51* | -1
SMILES | CYP2C9 inhib | CYP2C19 activ | MRP reversal | CYP2C9 activ | CYP2C19 inhib | MRP-1 activ
CN(c1nc2c(c(=O)n(C)c(=O)n2C)n1CC(=O)c1ccccc1)C1CCCCC1 | 66* | 0.5 | 31 | 0.3 | 46 | -2
CCCCC(C(=O)NC(C)(C)C)N(Cc1ccco1)C(=O)c1snc(C(N)=O)c1N (stereo not drawn) | 70* | 0.4 | . | 0.3 | 58* | -2
Cc1nc(Cl)sc1C(=O)Nc1cccc(Cl)c1C | . | . | . | . | . | -4
COc1cccc(OCc2nc3ccccc3[nH]2)c1 | 65* | 0 | -2 | 0.4 | 100* | -2
CCCC1=C(C(=O)OCC)C(c2ccncc2)n2ncnc2N1 (stereo not drawn) | 97* | 0.2 | -1 | 0 | 78* | 0
O=C(Cn1c(COc2ccc(Cl)cc2)nc2ccccc21)NCC(F)(F)F | . | . | . | . | . | 5.6*
Cc1ccc(-n2c(O)c(C=NC3CCS(=O)(=O)C3)c3ccccc3c2=O)cc1 (stereo not drawn) | 8 | 0.9 | 6 | 0.9 | 6 | -3
COc1ccc(C)cc1S(=O)(=O)Nc1ccccc1C | 62* | 0.1 | 7 | 0.4 | 85* | -1
O=c1cc(CN2CCN(c3ccccc3)CC2)c2c(ccc3ccccc32)o1 | -17 | 0.7 | 11 | 1.2 | 27 | -4
CCN(C(=O)c1c(C)cc(=O)oc1C)c1ccc2c(c1)OCO2 | 0 | 0.8 | 7 | 1 | 17 | -3
CCn1c(=O)c2cc(C(=O)N3CCOCC3)sc2c2ccccc21 | -44 | 0.8 | 7 | 1.4 | 22 | -2
N#Cc1ccc(NC(=O)COC(=O)C2Cc3ccccc3CN2C(=O)c2ccccc2)cc1 (stereo not drawn) | . | . | . | . | . | -2
N#CC(c1ccc(Cl)cc1)c1ccc2c(C(F)(F)F)cc(C(F)(F)F)nc2n1 (stereo not drawn) | 76* | 0.2 | 0 | 0.2 | 77* | -7
Fc1cccc(F)c1CSc1nc2ccccc2[nH]1 | 49 | 0.5 | -9 | 0.5 | 54* | 1
Cc1cccn2c(=O)c(/C=C(\C#N)S(=O)(=O)c3ccccc3)c(N3CCN(C)CC3)nc12 | 75* | 1.1 | 14 | 0.2 | -10 | -2
Cc1ccc(S(=O)(=O)CCC(=O)Nc2ccc3c(c2)OCO3)cc1 | 94* | 1 | -11 | 0.1 | 1 | -2
CCn1c(CCn2c3ccccc3c3ccccc32)n[nH]c1=S | . | . | . | . | . | -3
COc1ccccc1NC(=S)N(Cc1ccco1)Cc1cc2cc(C)cc(C)c2[nH]c1=O | . | . | . | . | . | -2
CCOC(=O)N1CCN(S(=O)(=O)c2ccc(Br)s2)CC1 | 81* | 0.1 | 20 | 0.2 | 88* | -1
Cc1cc(C)cc(N(CC(=O)N2CCn3c2nc2ccccc23)S(=O)(=O)c2c(C)noc2C)c1 | 48 | 0.8 | 12 | 0.5 | 24 | -1
Cc1cc(=O)oc(C)c1C(=O)OCC(=O)c1ccc2ccccc2c1 | 4 | 0.4 | 10 | 1 | 63* | -3
CCc1ccc(-c2nn(-c3cc(Cl)ccc3[N+](=O)[O-])c(=O)c3ccccc23)cc1 | 28 | 1.2 | . | 0.7 | -16 | -1
Cc1ccc(C(=O)NC(=S)NCC2CCCO2)cc1Br (stereo not drawn) | . | . | . | . | . | -1
COc1ccc(-c2noc(CN3CCC(Cc4ccccc4)CC3)n2)cc1 | 71* | 0.3 | -2 | 0.3 | 66* | -1
C#CCSC1=C(C#N)C(c2cccs2)C(C(=O)OCC)=C(C)N1 (stereo not drawn) | 72* | 0.4 | -25 | 0.3 | 64* | -2
CCN(CC)S(=O)(=O)c1ccc(NC(=O)C2CCCN(C(=O)c3ccc(Cl)cc3)C2)cc1 (stereo not drawn) | . | . | . | . | . | -1
Cc1c(NC(=O)C(C)OC(=O)c2c3c(nc4ccccc24)CCC3)c(=O)n(-c2ccccc2)n1C (stereo not drawn) | . | . | . | . | . | -2
